# Measured values: ChEMBL document CHEMBL1961873, “Compounds: GSK PKIS; Assays: Nanosyn kinase panel” (2012)
# Experiments:
# [1] = target: Sphingosine kinase 1 (Homo sapiens) (UniProt Q9NYA1); details: at 1 µM;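 also: mean SPHK1 inhibition value reported from the GSK PKIS kinase panel screen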
# [2] = target: T1, Sphingosine kinase 2 (Homo sapiens) (UniProt Q9NRA0); details: at 0.1 µM
# T1 sequence (whole entry): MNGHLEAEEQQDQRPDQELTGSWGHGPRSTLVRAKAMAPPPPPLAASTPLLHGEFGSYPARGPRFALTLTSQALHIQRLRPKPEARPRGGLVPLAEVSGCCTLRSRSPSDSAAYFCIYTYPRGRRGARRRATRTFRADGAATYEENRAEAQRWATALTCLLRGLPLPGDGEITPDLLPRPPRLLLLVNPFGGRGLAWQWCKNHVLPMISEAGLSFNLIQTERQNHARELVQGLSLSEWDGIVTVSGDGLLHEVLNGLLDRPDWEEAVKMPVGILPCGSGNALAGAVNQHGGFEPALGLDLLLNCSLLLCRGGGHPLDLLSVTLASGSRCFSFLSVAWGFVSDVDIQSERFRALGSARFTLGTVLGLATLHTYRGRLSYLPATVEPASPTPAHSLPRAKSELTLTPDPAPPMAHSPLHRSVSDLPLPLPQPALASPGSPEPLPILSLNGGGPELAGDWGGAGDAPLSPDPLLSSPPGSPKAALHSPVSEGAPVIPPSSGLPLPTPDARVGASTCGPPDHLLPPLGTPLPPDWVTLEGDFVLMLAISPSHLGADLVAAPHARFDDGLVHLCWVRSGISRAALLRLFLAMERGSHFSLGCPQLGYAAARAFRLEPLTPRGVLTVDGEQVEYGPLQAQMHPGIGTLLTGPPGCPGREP
# [3] = target: T1, Sphingosine kinase 2 (Homo sapiens); details: at 1 µM
# [4] = target: Casein kinase II subunit alpha (Homo sapiens) (UniProt P68400); details: at 0.1 µM
# [5] = target: Casein kinase II subunit alpha (Homo sapiens) (UniProt P68400); details: at 1 µM
# [6] = target: T2, Inhibitor of nuclear factor kappa-B kinase subunit alpha (Homo sapiens) (UniProt O15111); details: at 0.1 µM
# T2 sequence (whole entry): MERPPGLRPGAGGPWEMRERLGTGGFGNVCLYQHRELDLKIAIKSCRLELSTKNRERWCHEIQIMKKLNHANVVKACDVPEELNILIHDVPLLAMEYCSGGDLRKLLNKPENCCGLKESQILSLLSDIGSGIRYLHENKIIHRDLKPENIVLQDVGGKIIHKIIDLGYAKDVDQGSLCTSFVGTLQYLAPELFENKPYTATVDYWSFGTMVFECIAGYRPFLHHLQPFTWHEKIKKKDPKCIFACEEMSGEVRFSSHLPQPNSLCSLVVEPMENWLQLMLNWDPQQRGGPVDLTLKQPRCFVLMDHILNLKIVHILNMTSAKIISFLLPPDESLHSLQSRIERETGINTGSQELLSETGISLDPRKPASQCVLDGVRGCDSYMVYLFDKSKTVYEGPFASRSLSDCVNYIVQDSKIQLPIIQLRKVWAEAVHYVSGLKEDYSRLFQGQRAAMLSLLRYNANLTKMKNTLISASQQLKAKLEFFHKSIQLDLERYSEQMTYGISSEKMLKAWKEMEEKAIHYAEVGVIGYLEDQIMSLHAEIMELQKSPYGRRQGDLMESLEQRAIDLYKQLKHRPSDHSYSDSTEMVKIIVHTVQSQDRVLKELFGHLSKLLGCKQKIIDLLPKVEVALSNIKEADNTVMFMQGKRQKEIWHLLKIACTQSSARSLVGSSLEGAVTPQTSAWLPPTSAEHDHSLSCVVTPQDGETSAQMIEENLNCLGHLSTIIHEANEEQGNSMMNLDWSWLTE
# [7] = target: T2, Inhibitor of nuclear factor kappa-B kinase subunit alpha (Homo sapiens); details: at 1 µM
# [8] = target: T3, Inhibitor of nuclear factor kappa-B kinase subunit beta (Homo sapiens) (UniProt O14920); details: at 0.1 µM
# T3 sequence (whole entry): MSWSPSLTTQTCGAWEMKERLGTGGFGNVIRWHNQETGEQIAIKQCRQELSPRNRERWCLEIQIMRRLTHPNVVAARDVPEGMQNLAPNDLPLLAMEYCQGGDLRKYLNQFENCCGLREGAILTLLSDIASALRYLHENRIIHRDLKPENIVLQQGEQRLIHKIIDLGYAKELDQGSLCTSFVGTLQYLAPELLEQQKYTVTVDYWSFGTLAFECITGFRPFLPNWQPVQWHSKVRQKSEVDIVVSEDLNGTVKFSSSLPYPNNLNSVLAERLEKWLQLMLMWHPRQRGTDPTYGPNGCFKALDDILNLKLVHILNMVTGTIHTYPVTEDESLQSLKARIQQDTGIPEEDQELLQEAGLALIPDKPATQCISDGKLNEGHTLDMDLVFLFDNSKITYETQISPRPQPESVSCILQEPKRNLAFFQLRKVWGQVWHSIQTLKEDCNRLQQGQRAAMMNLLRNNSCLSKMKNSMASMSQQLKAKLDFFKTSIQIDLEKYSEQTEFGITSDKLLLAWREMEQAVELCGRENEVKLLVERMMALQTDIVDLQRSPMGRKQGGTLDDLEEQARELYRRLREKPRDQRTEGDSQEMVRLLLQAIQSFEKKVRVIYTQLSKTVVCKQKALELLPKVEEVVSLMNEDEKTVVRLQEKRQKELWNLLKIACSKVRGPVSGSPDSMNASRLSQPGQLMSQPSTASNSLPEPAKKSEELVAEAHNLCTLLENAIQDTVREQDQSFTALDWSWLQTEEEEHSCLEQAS
# [9] = target: T3, Inhibitor of nuclear factor kappa-B kinase subunit beta (Homo sapiens); details: at 1 µM
# [10] = target: T4, Inhibitor of nuclear factor kappa-B kinase subunit epsilon (Homo sapiens) (UniProt Q14164); details: at 0.1 µM
# T4 sequence (whole entry): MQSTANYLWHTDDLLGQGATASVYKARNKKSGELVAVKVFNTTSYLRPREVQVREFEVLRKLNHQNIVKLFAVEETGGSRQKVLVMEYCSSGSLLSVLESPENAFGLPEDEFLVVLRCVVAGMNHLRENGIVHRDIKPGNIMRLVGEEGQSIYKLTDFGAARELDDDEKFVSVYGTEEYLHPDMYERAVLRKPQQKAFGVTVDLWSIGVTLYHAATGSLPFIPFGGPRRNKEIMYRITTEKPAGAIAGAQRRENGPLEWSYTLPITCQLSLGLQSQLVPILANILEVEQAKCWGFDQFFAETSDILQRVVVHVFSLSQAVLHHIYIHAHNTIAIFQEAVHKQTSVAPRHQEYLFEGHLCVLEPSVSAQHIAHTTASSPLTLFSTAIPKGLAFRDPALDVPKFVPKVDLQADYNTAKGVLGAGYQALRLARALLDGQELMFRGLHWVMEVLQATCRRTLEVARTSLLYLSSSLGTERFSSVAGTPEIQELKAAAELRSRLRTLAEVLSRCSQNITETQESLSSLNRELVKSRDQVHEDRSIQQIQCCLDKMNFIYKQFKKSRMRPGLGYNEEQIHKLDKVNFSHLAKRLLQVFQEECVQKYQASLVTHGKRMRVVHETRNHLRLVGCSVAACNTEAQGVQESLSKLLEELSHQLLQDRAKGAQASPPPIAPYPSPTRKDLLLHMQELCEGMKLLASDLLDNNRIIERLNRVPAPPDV
# [11] = target: T4, Inhibitor of nuclear factor kappa-B kinase subunit epsilon (Homo sapiens); details: at 1 µM
# [12] = target: T5, Serine/threonine-protein kinase Nek1 (Homo sapiens) (UniProt Q96PY6); details: at 0.1 µM
# T5 sequence (whole entry): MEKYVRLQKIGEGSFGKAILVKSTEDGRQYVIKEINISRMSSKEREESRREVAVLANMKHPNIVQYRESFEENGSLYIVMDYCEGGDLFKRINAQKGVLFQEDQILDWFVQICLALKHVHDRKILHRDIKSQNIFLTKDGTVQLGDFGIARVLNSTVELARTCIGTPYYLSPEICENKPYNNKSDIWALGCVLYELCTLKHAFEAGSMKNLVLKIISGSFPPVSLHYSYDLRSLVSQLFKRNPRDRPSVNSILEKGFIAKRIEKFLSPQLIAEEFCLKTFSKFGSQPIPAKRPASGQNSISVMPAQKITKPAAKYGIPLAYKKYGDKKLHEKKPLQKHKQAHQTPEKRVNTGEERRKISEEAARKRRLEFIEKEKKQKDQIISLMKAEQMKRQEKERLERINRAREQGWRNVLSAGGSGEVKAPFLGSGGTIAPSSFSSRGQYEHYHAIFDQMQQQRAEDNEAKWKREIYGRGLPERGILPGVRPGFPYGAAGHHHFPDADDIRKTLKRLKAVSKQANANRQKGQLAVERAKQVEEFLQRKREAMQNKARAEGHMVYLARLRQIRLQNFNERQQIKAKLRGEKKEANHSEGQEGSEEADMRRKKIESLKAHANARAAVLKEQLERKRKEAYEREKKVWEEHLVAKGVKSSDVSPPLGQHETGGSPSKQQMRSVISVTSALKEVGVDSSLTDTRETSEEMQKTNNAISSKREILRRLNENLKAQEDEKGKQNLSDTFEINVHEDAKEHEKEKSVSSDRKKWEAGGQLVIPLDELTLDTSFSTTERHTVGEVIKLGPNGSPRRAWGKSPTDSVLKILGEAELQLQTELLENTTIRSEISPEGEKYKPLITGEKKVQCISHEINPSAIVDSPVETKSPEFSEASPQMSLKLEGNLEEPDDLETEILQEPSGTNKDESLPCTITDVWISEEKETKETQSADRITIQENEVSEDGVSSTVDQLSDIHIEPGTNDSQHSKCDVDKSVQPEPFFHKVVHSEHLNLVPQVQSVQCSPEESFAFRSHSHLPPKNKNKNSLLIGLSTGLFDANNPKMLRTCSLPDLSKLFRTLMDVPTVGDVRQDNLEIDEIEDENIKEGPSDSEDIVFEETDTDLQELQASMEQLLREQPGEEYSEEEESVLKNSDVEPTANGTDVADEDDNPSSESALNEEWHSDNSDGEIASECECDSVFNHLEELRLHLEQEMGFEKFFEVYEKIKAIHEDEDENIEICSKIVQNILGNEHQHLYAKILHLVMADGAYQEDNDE
# [13] = target: T5, Serine/threonine-protein kinase Nek1 (Homo sapiens); details: at 1 µM
# [14] = target: T6, Serine/threonine-protein kinase Nek2 (Homo sapiens) (UniProt P51955); details: at 0.1 µM
# T6 sequence (whole entry): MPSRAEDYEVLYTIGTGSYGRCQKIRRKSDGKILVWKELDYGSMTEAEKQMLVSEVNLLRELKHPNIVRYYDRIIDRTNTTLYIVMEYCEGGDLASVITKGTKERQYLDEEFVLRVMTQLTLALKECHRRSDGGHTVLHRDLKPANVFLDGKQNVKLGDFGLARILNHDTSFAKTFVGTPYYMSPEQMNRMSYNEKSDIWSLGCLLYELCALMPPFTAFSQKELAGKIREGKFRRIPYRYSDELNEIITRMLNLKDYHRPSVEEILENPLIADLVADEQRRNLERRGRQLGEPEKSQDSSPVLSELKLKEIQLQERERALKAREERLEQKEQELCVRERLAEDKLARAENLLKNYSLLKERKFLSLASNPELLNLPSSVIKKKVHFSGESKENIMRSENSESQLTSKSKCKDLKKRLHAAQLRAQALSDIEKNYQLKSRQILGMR
# [15] = target: T6, Serine/threonine-protein kinase Nek2 (Homo sapiens); details: at 1 µM
# [16] = target: Serine/threonine-protein kinase Nek6 (Homo sapiens) (UniProt Q9HC98); details: at 0.1 µM
# [17] = target: Serine/threonine-protein kinase Nek6 (Homo sapiens) (UniProt Q9HC98); details: at 1 µM
# [18] = target: Serine/threonine-protein kinase Nek7 (Homo sapiens) (UniProt Q8TDX7); details: at 0.1 µM
# [19] = target: Serine/threonine-protein kinase Nek7 (Homo sapiens) (UniProt Q8TDX7); details: at 1 µM
# [20] = target: T7, Serine/threonine-protein kinase Nek9 (Homo sapiens) (UniProt Q8TD19); details: at 0.1 µM;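 also: reported value is the mean percent inhibition of NEK9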
# T7 sequence (whole entry): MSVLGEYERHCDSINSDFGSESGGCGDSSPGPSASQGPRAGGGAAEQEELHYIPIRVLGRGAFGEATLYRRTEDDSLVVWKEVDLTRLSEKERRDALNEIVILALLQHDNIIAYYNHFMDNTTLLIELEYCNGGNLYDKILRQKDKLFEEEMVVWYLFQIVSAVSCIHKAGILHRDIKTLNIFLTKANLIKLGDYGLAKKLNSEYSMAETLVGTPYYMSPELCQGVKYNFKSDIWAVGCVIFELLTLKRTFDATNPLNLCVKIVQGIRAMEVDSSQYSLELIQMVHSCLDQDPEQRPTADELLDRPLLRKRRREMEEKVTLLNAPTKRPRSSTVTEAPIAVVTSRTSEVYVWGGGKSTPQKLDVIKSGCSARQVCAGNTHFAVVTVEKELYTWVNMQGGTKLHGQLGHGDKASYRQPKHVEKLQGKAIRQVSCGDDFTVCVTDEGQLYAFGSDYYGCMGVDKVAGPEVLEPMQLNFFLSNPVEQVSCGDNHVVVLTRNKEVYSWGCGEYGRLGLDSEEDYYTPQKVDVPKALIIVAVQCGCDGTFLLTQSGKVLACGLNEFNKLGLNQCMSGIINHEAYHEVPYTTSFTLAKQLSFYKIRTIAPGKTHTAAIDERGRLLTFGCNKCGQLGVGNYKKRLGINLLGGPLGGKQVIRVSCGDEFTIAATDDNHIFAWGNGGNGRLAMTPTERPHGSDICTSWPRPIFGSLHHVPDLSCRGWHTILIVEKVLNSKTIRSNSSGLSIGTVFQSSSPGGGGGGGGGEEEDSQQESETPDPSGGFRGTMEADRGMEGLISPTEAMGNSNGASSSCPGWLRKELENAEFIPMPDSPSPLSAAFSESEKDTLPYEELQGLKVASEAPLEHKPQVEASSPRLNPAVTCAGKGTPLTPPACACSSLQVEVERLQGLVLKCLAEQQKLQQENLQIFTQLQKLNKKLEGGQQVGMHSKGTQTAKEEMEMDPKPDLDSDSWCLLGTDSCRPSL
# Sequence of Serine/threonine-protein kinase Nek7 (Homo sapiens) (Q8TDX7 whole entry, looked up): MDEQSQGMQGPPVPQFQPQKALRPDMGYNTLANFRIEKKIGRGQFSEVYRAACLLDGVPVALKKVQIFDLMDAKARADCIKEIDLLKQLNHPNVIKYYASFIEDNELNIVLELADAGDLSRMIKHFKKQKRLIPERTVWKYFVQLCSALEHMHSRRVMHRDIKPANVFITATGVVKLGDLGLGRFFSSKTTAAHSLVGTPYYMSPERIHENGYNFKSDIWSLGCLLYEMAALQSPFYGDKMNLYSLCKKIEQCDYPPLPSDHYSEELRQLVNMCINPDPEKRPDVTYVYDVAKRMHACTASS
# Sequence of Casein kinase II subunit alpha (Homo sapiens) (P68400 whole entry, looked up): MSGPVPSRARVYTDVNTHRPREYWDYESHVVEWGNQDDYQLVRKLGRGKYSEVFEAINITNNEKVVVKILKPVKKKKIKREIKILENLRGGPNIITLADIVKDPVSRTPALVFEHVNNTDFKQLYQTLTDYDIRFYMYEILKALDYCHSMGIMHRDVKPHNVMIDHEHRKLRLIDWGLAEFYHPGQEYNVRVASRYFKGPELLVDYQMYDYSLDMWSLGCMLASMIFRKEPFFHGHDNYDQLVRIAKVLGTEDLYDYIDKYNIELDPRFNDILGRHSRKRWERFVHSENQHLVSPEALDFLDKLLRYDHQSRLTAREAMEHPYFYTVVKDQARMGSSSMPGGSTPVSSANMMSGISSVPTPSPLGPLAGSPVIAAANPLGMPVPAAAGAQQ
# Sequence of Serine/threonine-protein kinase Nek6 (Homo sapiens) (Q9HC98 whole entry): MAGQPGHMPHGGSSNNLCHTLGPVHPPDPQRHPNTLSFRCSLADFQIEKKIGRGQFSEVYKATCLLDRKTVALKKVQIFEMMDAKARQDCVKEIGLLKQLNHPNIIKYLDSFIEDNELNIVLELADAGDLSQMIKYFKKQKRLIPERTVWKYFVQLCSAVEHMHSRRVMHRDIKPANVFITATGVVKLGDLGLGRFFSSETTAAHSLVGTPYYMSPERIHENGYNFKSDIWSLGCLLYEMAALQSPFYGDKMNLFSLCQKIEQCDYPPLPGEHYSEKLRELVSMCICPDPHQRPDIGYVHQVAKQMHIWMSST
# Sequence of Sphingosine kinase 1 (Homo sapiens) (Q9NYA1 whole entry): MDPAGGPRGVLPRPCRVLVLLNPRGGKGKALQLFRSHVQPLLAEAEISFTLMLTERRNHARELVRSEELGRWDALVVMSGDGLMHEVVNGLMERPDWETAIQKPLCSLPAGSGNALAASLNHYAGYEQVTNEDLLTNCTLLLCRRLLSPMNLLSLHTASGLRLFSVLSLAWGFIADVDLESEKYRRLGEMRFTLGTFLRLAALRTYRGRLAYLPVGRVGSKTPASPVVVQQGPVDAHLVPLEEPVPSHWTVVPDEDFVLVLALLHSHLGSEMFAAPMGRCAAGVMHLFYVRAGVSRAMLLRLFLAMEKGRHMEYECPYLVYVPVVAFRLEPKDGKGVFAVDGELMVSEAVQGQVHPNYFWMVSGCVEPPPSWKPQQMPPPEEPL
structure (smiles),measurement,setting,value
O=C1NC(=O)C(c2cccc(Cl)c2)=C1Nc1ccc(O)c(Cl)c1,inhibition,[1],-1.72%
same,inhibition,[2],-1.48%
same,inhibition,[3],-0.07%
same,inhibition,[4],-2.69%
same,inhibition,[5],-1.28%
same,inhibition,[6],0.7%
same,inhibition,[7],0.73%
same,inhibition,[8],-0.95%
same,inhibition,[9],-3.39%
same,inhibition,[10],-0.3%
same,inhibition,[11],0.33%
same,inhibition,[12],0.25%
same,inhibition,[13],0.17%
same,inhibition,[14],1.39%
same,inhibition,[15],1.51%
same,inhibition,[16],-0.33%
same,inhibition,[17],-3.08%
same,inhibition,[18],1.78%
same,inhibition,[19],1.51%
same,inhibition,[20],1.58%
